# Assay results as given in PubChem BioAssay (NCATS).
# Inconclusive results are not listed. Where a call stands in place of a potency, no number is given. Calls of active or inactive are those of the source. Unless noted, the call rests on the fitted dose curve; in most records, active means well fitted curve in the direction sought with a large enough effect; inconclusive means small, poorly fitted or top-dose-only effect, or another doubt; inactive means no such curve, though single readings can be large; an effect the other way counts as inactive or inconclusive.
# Legend:
# [1] = Primary qHTS for inhibitors of SARS-S pseudo-typed particle cell entry (AID 1479145; calls by dose curve; further: nearly all actives have a fitted effect of over 45% in size)
# [2] = Primary qHTS for Huh7 cytotoxicity: counterscreen for inhibitors of MERS-S pseudotyped particle cell entry (AID 1479147; calls by dose curve); conditions: outcome: dose series up to 57.1 µM unless noted
# [3] = Primary qHTS for inhibitors of MERS-S pseudo-typed particle cell entry (AID 1479149; calls by dose curve; further: nearly all actives have a fitted effect of over 60% in size)
# [4] = Primary qHTS for Vero E6 cytotoxicity: counterscreen for inhibitors of SARS-S pseudo-typed particle cell entry (AID 1479150; calls by dose curve); conditions: outcome: dose series up to 57.1 µM unless noted
# [5] = target: DNA dC->dU-editing enzyme APOBEC-3G (Homo sapiens) (UniProt Q9HC16); experiment: qHTS for inhibitors of Vif-A3G interactions: Validation (AID 588379)
# Sequence of DNA dC->dU-editing enzyme APOBEC-3G (Homo sapiens) (Q9HC16 whole entry, looked up): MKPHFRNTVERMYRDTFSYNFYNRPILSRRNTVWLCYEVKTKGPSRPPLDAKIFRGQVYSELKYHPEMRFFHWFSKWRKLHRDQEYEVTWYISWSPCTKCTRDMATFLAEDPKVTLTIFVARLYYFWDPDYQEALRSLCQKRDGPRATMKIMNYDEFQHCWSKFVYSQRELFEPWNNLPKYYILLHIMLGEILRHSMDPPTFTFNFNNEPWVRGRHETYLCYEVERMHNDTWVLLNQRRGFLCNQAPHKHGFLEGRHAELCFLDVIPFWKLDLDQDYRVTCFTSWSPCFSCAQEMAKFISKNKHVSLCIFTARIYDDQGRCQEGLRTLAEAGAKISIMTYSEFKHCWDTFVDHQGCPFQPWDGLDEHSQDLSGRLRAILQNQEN
# How it was run: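 Yellow fluorescence (Ex 488, Em 500-530) of Vif-coexpressing HeLa A3G-eYFP cells, scanned by Acumen cytometer, reports blocked A3G degradation. Cells plated at 700/well overnight at 37 deg C before compound addition, then a further overnight compound incubation at 37 deg C.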
# [6] = test system: Zika virus NS2B-NS3 protease; experiment: Primary screen GU AMC qHTS for Zika virus inhibitors (AID 1347154); further: nearly all actives have a fitted effect of over 70% in size
# How it was run: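 Unlinked Zika NS2B hydrophilic domain/NS3 protease domain noncovalent complex (25 nM final) in 10 mM Tris-HCl pH 8.0, 0.01% Tween 20, with AMC peptide substrate. Fluorescence (ex 340, em 450 nm) change over 15 min, room temperature; percent inhibition fitted to 4-parameter Hill equation.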
# [7] = Primary qHTS for small molecule stabilizers of the endoplasmic reticulum resident proteome: Secreted ER Calcium Modulated Protein (SERCaMP) assay (AID 1508630); further: potency means the concentration at half of the fitted maximal effect
# How it was run: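 The SH-SY5Y reporter protocol was run at 3 concentrations up to 38.3 uM (primary) or 11 concentrations (follow-up): 16 h compound, 100 nM thapsigargin for 4 h, then extracellular luciferase luminescence.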
# [8] = Primary qHTS to identify inhibitors of SARS-CoV-2 cell entry (AID 1645846; calls by dose curve; further: nearly all actives have a fitted effect of over 45% in size; further: potency means the concentration at half of the fitted maximal effect); conditions: activity change, negative = inhibition: at 57.1 µM (top of the series) unless noted
# How it was run: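 Luminescence readout (Bright-Glo luciferase) 48 h after pseudoparticle addition. HEK293-ACE2 cells, 1500/well; compound pre-incubation 1 h; Normalized to spike PP and bald PP.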
# [9] = AP1 Signaling Pathway (AID 357; active means well fitted curve in either direction with a large enough effect, not every such curve was filed as active;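 further: ME-180 reporter cells stimulated with EGF at its EC50 level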)
# How it was run: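 A ratiometric CCF4 readout (405 nm excitation; 460 and 530 nm emission) quantified AP-1-driven beta-lactamase in ME-180 cells after 5 h with compound and EC50 EGF; AC50 values were derived for activators and inhibitors.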
# [10] = NFAT Signaling Pathway (AID 444; active means well fitted curve in either direction with a large enough effect, not every such curve was filed as active;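 further: carbachol stimulus at about its EC50 of 1 µM final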); conditions: Jurkat NFAT-bla M1, carbachol, beta-lactamase ratio, 5 h
# How it was run: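 Jurkat cells carrying an NFAT-driven β-lactamase reporter and co-transfected muscarinic M1 receptor were treated with compound plus carbachol (1 uM final, an EC50 level) for 5 h at 37 °C. CCF4 loading followed for 1 h at RT; 460/530 nm ratio gave %activity.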
# [11] = Stat Signaling Pathway (AID 446; active means well fitted curve in either direction with a large enough effect, not every such curve was filed as active;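 further: ME-180 cervical cancer cells given 40 pM IL-6 alongside compound; SIE-controlled beta-lactamase reporter measured as 460/530 nm FRET emission ratio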)
# How it was run: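 Compound effects on IL-6-induced STAT reporter activity were measured in ME-180 cells. After overnight culture, cells were co-treated with 40 pM IL-6 for 5 hrs before beta-lactamase substrate loading at room temperature.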
# [12] = target: Glucocorticoid receptor (Homo sapiens) (UniProt P04150); experiment: GR-GFP Redistribution (AID 450;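 active means compounds whose dose series gives a full or clear partial fitted curve of increased nuclear translocation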; further: potency means the concentration at half of the fitted maximal effect); conditions: U2OS GR-GFP nuclear translocation, laser cytometry, 2 h
# Sequence of Glucocorticoid receptor (Homo sapiens) (P04150 whole entry, looked up): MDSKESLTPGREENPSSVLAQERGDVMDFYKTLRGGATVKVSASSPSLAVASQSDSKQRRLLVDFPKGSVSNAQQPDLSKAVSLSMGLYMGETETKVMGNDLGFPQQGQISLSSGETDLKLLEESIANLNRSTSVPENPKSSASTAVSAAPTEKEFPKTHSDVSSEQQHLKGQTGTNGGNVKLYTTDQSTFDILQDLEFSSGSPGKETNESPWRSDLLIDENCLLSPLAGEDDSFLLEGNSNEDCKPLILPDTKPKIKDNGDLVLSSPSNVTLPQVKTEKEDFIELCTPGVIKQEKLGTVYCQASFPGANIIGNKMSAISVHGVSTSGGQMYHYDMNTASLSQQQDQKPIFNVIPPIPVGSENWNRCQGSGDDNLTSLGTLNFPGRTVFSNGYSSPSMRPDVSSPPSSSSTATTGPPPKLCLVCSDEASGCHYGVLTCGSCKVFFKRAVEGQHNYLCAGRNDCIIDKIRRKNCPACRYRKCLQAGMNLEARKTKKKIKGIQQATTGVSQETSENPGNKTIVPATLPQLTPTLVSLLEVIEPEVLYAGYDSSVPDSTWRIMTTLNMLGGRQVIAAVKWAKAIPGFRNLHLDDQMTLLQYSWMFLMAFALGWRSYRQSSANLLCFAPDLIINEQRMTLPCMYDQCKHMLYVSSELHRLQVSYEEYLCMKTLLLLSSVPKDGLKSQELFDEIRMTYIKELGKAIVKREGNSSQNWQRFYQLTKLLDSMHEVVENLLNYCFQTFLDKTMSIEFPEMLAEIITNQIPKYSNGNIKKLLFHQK
# [13] = qHTS Assay for Lipid Storage Modulators (AID 1519; calls by dose curve); conditions: Drosophila S3 cells, BODIPY lipid droplet/cell ratio, laser cytometry, cells loaded with oleic acid; for activity change, negative = inhibition: at 57.5 µM (top of the series)
# How it was run: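 Cells seeded at 5,000 per well were treated with compounds over a concentration series and loaded with oleic acid (400 uM, as added). Lipid droplet fluorescence (488 nm excitation, 500-530 nm channel) was read by laser-scanning cytometry and normalized to 20 uM Triacsin C.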
# [14] = Tertiary RLuc qRT-PCR qHTS assay for Zika virus inhibitors (AID 1347169); further: nearly all actives have a fitted effect of over 55% in size; further: potency means the concentration at half of the fitted maximal effect; on activity change, negative = inhibition: top concentration of the series differs between compounds
# How it was run: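 Vero cells (1,000 per well) plated overnight at 37 degrees C, treated with compound in DMSO, then infected with recombinant ZIKV-RLuc (Cambodian) at MOI 1-2 for 48-72 hrs. Live-cell Renilla luciferase substrate added; luminescence read after 1-1.5 hrs.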
# [15] = Confirmatory qHTS for VERO E6 Cytotoxicity Assay: Counterscreen for SARS-CoV-2 CPE Assay (AID 1508605; calls by dose curve; further: nearly all actives have a fitted effect of over 60% in size; further: potency means the concentration at half of the fitted maximal effect)
# [16] = Confirmatory qHTS for activators (rescue) of SARS-CoV-2 Cytopathic Effect (CPE) (AID 1508606; calls by dose curve; further: potency means the concentration at half of the fitted maximal effect; nearly all actives have a fitted effect of over 70% in size)
# [17] = qHTS assay to identify inhibitors of the type 1 interferon - major histocompatibility complex class I in skeletal muscle: Counter screen cell viability and HiBit confirmation (AID 1347412); conditions: iHSKM muscle cells + IFN-b, HiBiT or CellTiter-Glo, 24 h; Potency: HiBiT; Viability, at 45.9 µM (top of the series); further: nearly all actives have a fitted effect of over 60% in size; further: potency means the concentration at half of the fitted maximal effect
# How it was run: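 HLA-B*08:01–HiBiT knock-in immortalized human myoblasts (C25cl48) stimulated with 4.0 ng/ml human IFN-beta and dosed with compound in a 12-point 1:3 titration (top final 46 uM). After 24 hrs at 37 C, HiBiT lytic luminescence or CellTiter Glo ATP read out.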
# [18] = test system: HEK293T; experiment: qHTS assay to identify novel small-molecules to repurpose for Merkel cell carcinoma treatment (AID 1296009); conditions: MCC and control cell lines, CellTiter-Glo viability, 72 h; at 44.8 µM (top of the series) unless noted; further: nearly all actives have a fitted effect of over 60% in size
# How it was run: (§1)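 Luminescence from CellTiter-Glo, read 10 min after addition at room temperature, reported viability following a 72 hr, 37 degree celsius treatment with NPC or MIPE compounds in titration; values normalized to plate controls.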
# [19] = qHTS to identify inhibitors of the type 1 interferon - major histocompatibility complex class I in skeletal muscle: primary screen against the NCATS Mechanism Interrogation Plate v5.0 (MIPE) Libary (AID 1347411); further: nearly all actives have a fitted effect of over 65% in size; further: potency means the concentration at half of the fitted maximal effect
# How it was run: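 IFN-beta-driven (4 ng/ml) HLA-B-HiBit expression in CRISPR-tagged C25cl48 myoblasts; compounds 11-pt, 1:3, max 46 uM, 24 hr exposure; lytic NanoLuc complementation luminescence.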
# [20] = test system: NIH3T3; experiment: qHTS assay to identify novel small-molecules to repurpose for Merkel cell carcinoma treatment (AID 1296009); conditions: MCC and control cell lines, CellTiter-Glo viability, 72 h; at 44.8 µM (top of the series) unless noted; further: nearly all actives have a fitted effect of over 60% in size
# How it was run: as §1
# [21] = measured here: cell count channel max response
# [22] = measured here: lipid channel max response
structure (smiles),measurement,setting,value
CC(=O)O[C@H]1CC[C@H]2[C@@H]3CC[C@H]4CC(=O)C=C(C)[C@]4(C)[C@H]3CC[C@]12C,Potency,[1],inactive
same,outcome,[2],inactive
same,Potency,[3],inactive
same,outcome,[4],inactive
CN1CCc2cc3c(cc2C1C1OC(=O)c2c1ccc1c2OCO1)OCO3 (centres undefined),Potency,[5],inactive
same,Potency,[6],inactive
same,Potency,[7],inactive
COc1ccc(CN(C(=O)[C@@H](N)Cc2c(C)cc(C(N)=O)cc2C)[C@@H](C)c2ncc(-c3ccccc3)[nH]2)cc1C(=O)O,Potency,[1],inactive
same,outcome,[2],inactive
same,Potency,[3],inactive
same,outcome,[4],inactive
same,"activity change, negative = inhibition",[8],-25.7%
C=CCN1CCC2(C)c3cc(O)ccc3C[C@H]1[C@H]2C,outcome,[9],inactive
same,"activity change, negative = inhibition",[10]; at 38 µM (top of the series),-29.1% (inactive)
same,outcome,[11],inactive
same,Potency,[12],> 46 µM (inactive)
same,"activity change, negative = inhibition",[13],-8.46% (inactive)
same,max response,[13]; [21],25.8%
same,max response,[13]; [22],17%
same,Potency,[5],inactive
same,Potency,[6],inactive
same,Potency,[14],inactive
same,Potency,[7],inactive
Oc1ccc2c3c1O[C@H]1c4[nH]c5c(N=C=S)cccc5c4C[C@@]4(O)[C@@H](C2)N(CC2CC2)CC[C@]314,Potency,[15],inactive
same,Potency,[16],10 µM (active)
CC1=CC(=O)[C@@H](O)[C@]2(C)C3[C@@H](O)[C@@H]4OC(=O)[C@@H]([C@H]4C)[C@]3(C)C(=O)C[C@@H]12 (some centres undefined),Potency,[15],2.24 µM (active)
CNc1ccc2oc(C[C@H]3O[C@@]4(CC[C@H]3C)O[C@H](C(C)C(=O)c3ccc[nH]3)[C@H](C)C[C@H]4C)nc2c1C(=O)O (some centres undefined),Potency,[14],658 nM (active)
CN(C)c1cc2c(cc1Sc1nc3c(N)nccc3n1CCNCC(C)(C)C)OCO2,Potency,[16],2.24 µM (active)
CC1CCCC(=O)CCC/C=C/c2cc(O)cc(O)c2C(=O)O1 (centres undefined),"activity change, negative = inhibition",[13],-7.32% (inactive)
same,max response,[13]; [21],9.42%
same,max response,[13]; [22],4.67%
CC(=O)OC[C@]12C[C@H](OC(=O)CC(C)C)C(C)=C[C@H]1O[C@@H]1[C@H](O)[C@@H](O)[C@@]2(C)[C@]12CO2,Potency,[15],0.113 µM (active)
Cc1sc2c(c1C)C(c1ccc(Cl)cc1)=N[C@@H](CC(N)=O)c1nnc(C)n1-2,"activity change, negative = inhibition",[8],-6.24%
same,Potency,[17],inactive
C=C1C[C@]2(O)[C@@]3(C)CCC(=O)C(C)(C)C3=C(O)C(=O)[C@@]2(C)[C@@H]2C(=O)O[C@@](C)(C(=O)OC)C(=O)[C@@]12C,outcome,[18],inactive [at 17.4 µM]
C[C@@H]1CN(Cc2ccc(F)cc2)CCN1C(=O)COc1ccc(Cl)cc1NC(N)=O,Potency,[19],inactive
same,Potency,[8],2.51 µM (active)
C[C@@]1(CO)[C@H](O)CC[C@@]2(C)[C@H]1CC[C@H]1C[C@@H]3C[C@@]12CC[C@]3(O)CO,outcome,[9],inactive
same,"activity change, negative = inhibition",[10]; at 17.2 µM (top of the series),10.1% (inactive)
same,outcome,[11],inactive
same,Potency,[12],> 20.6 µM (inactive)
same,Potency,[6],inactive
same,Potency,[7],inactive
C=C1[C@@H](C)[C@H]2[C@H](Cc3ccccc3)NC(=O)[C@]23[C@H](OC(C)=O)/C=C/[C@](C)(O)C(=O)[C@@H](C)C/C=C/[C@H]3[C@@H]1O,Potency,[6],inactive
same,Potency,[7],inactive
CCCCN1[C@@H]2CC[C@H]1CC(OC(c1ccc(F)cc1)c1ccc(F)cc1)C2 (some centres undefined),Potency,[16],5.01 µM (active)
CCC1NC(=O)C2C(Cl)C(Cl)CN2C(=O)C(CC)NC(=O)CC(c2ccccc2)NC(=O)C(CO)NC1=O (centres undefined),outcome,[20],inactive [at 17.4 µM]
C[C@H]1CCC/C=C/C2C[C@H](O)C[C@H]2[C@H](O)/C=C/C(=O)O1 (some centres undefined),Potency,[6],inactive
same,Potency,[19],147 nM (active)
same,Potency,[7],316 nM (active)
same,Potency,[8],1 µM (active)
same,Potency,[17],140 nM (active)
Cc1ccccc1CN1CCC(N2CCC(n3c(=O)[nH]c4ccccc43)CC2)CC1,outcome,[20],inactive
CCC1C2CC3C4N(C)c5ccccc5C45CC(C2C5O)N3C1O (centres undefined),outcome,[18],inactive
Nc1ncnc2c1ncn2[C@@H]1O[C@@H]2COP(O)(=S)O[C@H]2[C@H]1O (some centres undefined),outcome,[18],inactive [at 9.27 µM]
C=C(C)[C@@H]1[C@H]2OC(=O)[C@H]1[C@]1(O)C[C@H]3O[C@]34C(=O)O[C@H]2[C@]14C,outcome,[18],inactive
same,outcome,[20],inactive
Cc1sc2c(c1C)C(c1ccc(Cl)cc1)=NC(CC(=O)Nc1ccc(O)cc1)c1nnc(C)n1-2 (centres undefined),"activity change, negative = inhibition",[8],-87.5%
CN1C[C@@H]2CN(c3ccc(-c4ccccc4)nn3)C[C@@H]2C1,outcome,[20],inactive
COC1C(O)C(C)OC(OC2C(CO)O[C@@H](O[C@@H]3CC4CCC5C(CC[C@]6(C)[C@@H](C7=CC(=O)OC7)CC[C@]56O)[C@@]4(C)[C@H](OC(C)=O)C3)C(O)C2O)C1O (some centres undefined),outcome,[20],inactive [at 17.4 µM]
CN1CCN(c2nc3ccccc3nc2Cl)CC1,outcome,[18],inactive
same,outcome,[20],inactive
CN[C@@H]1C[C@H]2O[C@@](C)([C@@H]1OC)n1c3ccccc3c3c4c(c5c6ccccc6n2c5c31)C(=O)NC4,Potency,[19],829 nM (active)
same,Potency,[17],198 nM (active)
